High-throughput results as filed in PubChem.
The full list was thinned out, with hits kept by preference.
Dicer processing – inhibitors of human Dicer processing of pre-microRNA | 47,000 tested, 6% active | z-score at 25 µM | cat-ELCCA pre-miR-21 Dicer processing, chemiluminescence; stronger effect = higher value | AID 1347074 | Q9UPY3; in the data active = z-score above about 3, passing the limit was not always enough;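 note: plate controls were vehicle for no effect and no enzyme for full effect; higher signal means more uncleaved substrate so more Dicer inhibition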
Target sequence (Q9UPY3 whole entry, looked up): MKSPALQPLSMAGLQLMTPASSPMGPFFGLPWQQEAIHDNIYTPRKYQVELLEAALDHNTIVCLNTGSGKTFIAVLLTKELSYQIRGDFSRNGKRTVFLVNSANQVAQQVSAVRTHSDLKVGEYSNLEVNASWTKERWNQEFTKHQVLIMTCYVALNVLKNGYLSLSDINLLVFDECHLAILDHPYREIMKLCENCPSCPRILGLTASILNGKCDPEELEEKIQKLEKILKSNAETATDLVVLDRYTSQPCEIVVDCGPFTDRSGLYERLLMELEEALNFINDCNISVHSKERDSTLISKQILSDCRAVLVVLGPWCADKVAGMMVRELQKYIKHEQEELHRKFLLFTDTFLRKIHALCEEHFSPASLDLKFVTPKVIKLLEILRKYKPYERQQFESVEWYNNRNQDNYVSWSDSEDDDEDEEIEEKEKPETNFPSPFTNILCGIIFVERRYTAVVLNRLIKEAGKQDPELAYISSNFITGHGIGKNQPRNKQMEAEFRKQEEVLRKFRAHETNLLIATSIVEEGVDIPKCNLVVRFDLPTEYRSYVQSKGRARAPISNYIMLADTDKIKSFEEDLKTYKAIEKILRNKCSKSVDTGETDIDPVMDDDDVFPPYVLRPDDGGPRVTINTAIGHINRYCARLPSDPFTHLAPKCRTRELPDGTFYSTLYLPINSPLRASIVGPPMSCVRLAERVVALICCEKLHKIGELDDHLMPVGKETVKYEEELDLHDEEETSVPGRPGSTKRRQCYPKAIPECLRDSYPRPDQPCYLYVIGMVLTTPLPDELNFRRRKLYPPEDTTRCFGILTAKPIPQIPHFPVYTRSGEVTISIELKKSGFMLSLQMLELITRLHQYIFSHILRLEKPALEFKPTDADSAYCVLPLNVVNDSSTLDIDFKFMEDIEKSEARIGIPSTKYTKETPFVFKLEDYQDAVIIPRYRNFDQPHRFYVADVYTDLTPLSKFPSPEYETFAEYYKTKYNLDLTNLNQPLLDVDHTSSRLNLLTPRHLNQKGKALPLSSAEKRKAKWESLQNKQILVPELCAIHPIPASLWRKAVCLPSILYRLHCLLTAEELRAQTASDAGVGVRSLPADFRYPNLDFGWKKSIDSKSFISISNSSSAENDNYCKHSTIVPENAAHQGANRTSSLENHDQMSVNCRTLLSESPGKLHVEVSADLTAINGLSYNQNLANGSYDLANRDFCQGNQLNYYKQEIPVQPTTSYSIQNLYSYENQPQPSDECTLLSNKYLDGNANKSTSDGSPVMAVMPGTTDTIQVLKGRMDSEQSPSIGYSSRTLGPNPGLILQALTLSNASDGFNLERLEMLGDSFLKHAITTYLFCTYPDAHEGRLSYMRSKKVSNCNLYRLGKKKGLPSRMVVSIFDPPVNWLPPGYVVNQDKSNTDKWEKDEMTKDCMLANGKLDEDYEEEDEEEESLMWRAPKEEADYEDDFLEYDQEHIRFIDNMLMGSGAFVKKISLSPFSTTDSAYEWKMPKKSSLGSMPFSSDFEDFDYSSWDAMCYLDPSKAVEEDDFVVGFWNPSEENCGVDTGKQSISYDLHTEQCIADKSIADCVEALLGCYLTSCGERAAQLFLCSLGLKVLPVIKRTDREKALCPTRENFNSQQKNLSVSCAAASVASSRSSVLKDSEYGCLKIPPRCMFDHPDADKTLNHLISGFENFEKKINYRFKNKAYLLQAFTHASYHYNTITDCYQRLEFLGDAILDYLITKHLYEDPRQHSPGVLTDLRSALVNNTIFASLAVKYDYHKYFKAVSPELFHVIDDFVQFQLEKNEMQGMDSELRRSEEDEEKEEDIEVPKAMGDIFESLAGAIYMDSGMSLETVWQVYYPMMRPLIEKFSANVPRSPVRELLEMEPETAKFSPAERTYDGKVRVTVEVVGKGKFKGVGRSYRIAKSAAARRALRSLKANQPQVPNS
* = called active by the depositor.

SMILES | Dicer processing
Cc1ccc(S(=O)(=O)N2CCN(S(=O)(=O)c3ccc(C)c(C)c3)C(C)C2)cc1C (stereo not given) | 0.04
O=C(Nc1ccc(Cl)cc1)Nc1ccc2ncccc2c1 | 2.2
Cc1ccc(C2C(C(=O)c3cccs3)=C(O)C(=O)N2CCCn2ccnc2)cc1 (stereo not given) | 3.3*
COC(=O)C1=C(C)NC2=C(C(=O)c3ccccc32)C1c1cccs1 (stereo not given) | -6.3
COc1ccc(NC(=O)Cn2cnc([N+](=O)[O-])n2)c(OC)c1 | -0.56
Cc1ccc(C(=O)O)c2c1NC(c1ccc(Cl)cc1)C1CC=CC21 (stereo not given) | 1.4
CCc1ccc(C2C(C(=O)OCCOC)=C(C)N=C3SCCC(=O)N32)cc1 (stereo not given) | 0.33
Cc1c(-c2cc(NS(=O)(=O)c3ccccc3Cl)n(C)n2)sc2ccc(Cl)cc12 | 2.5
COc1ccc2sc(/C=C/c3ccc4c(c3)OCO4)[n+](C)c2c1 | 1.5
Brc1ccc(-n2nnnc2/C=C/N2CCCCCC2)cc1 | 1.1
C=CCN(c1ccccc1C1=N/C(=C\c2ccc(C)cc2)C(=O)O1)S(=O)(=O)c1ccc(Cl)cc1 | -0.86
COc1cccc(OCCCCCN2CCCCC2)c1 | 1.3
CCOC(=O)Cn1cc(C(=O)C2CC2)c2ccccc21 | 1.8
Clc1ccc(CSC2=NCN(C3CC3)CN2)cc1Cl | -1.8
CCOc1ccc(N2C(=O)C3ON(c4ccccc4)C(c4ccco4)C3C2=O)cc1 (stereo not given) | -1.3
CC1(C)SC(C(=O)O)N[C@H]1C(=O)O (stereo not given in full) | 3.1*
COc1ccc(C2C(C(=O)OCC3CCCO3)=C(C)NC3=C2C(=O)CC(C)(C)C3)cc1O (stereo not given) | -0.23
CCOC(=O)c1sc(-c2ccccc2)nc1OCc1ccc(Cl)cc1 | 0.3
COc1ccc(NC(=O)c2ccc([N+](=O)[O-])o2)cc1 | 1.9
C=CCn1c(SCC(=O)NC(=O)NC)nnc1-c1ccncc1 | -1.9
CCCCN(C)c1ncnc2c1sc1nc(C)c3c(c12)CC(C)(C)OC3 | -0.14
CC(=O)Nc1nc2ccc(NC(=O)C3CCCCC3)cc2s1 | 0.1
CCCCC(=O)N(c1ccc2oc(=O)sc2c1)S(=O)(=O)c1cccs1 | -3.9
CCN(CC)C(=O)CN(C#N)c1nc(C)cc(C)n1 | 2.9
CCSCCOC(=O)C1=C(C)NC2=C(C(=O)CC(c3ccc(OC)cc3)C2)C1c1cccc(O)c1 (stereo not given) | 1.1
SMILES | Dicer processing
O=C(O)CCCC(=O)Nc1ccn(-c2ccccc2)n1 | 0.09
Nc1ccc(C(=O)O)c2c(C(=O)O)cccc12 | -0.03
CC(C)(C)c1ccc(C(=O)/C=c2\[nH]c(=O)/c(=C\c3cccs3)s2)cc1 | 3.4*
O=C(NCc1cccs1)Nc1cc2ccccc2s1 | -1.3
CCCOc1ccc(N2C(=O)C3C4C=CC(C)(O4)C3C2=O)cc1 (stereo not given) | -1.3
c1ccc(-c2nnc3sc(-c4cccs4)nn23)cc1 | -0.93
O=C(NCc1ccco1)c1cc2n(n1)C(C(F)(F)F)CC(c1ccc(Cl)cc1)N2 (stereo not given) | 2.9
FC(F)(F)Oc1ccc(CSc2nc3cc(Cl)c(Cl)cc3[nH]2)cc1 | -0.5
CCOC(=O)c1sc(NC(C)=O)nc1C | 4.3*
COc1ccc(-c2nc3n(n2)C(=O)CC(c2cccs2)S3)cc1 (stereo not given) | 5.6*
CC1CCCN(c2cc(N(C)C)c([N+](=O)[O-])cc2F)C1 (stereo not given) | 1.5
CC(=O)OCC1=C(C(=O)O)N2C(=O)[C@@H](NC(=O)Cc3cccs3)[C@H]2SC1 | 2.6
CC12CN3CC(C)(CN(C1)C3c1ccc(O)c(O)c1)C2=O (stereo not given) | -0.39
CCCCCNc1nc(CCCC)c2c(c1C#N)CC(C)(C)OC2 | 0.74
O=S(=O)(Nc1cccc(-c2cn3ccccc3n2)c1)c1ccc(F)cc1 | 1.9
COc1ccccc1C1C(C(=O)OCC(C)C)=C(C)NC2=C1C(=O)CC(c1ccccc1)C2 (stereo not given) | 5*
O=C(CSc1n[nH]c(-c2ccco2)n1)c1ccc(O)cc1O | 10*
CCOC(=O)c1cc2nc(Nc3ccc(OC)cc3)sc2s1 | 3.3*
O=c1oc(-c2c(F)cccc2F)nn1-c1cc(C(F)(F)F)ccn1 | 0.45
O=C1CC(c2ccccc2)C(=O)N1c1cc(Cl)cc(Cl)c1 (stereo not given) | 5.3*
CN(C)S(=O)(=O)N(CC(=O)Nc1ccc(F)c(F)c1)c1ccccc1 | 4.3*
COc1ccc(Oc2ccc([N+](=O)[O-])cc2C(=O)NNC(=O)c2ccc(Cl)cc2Cl)cc1 | 4.8*
O=C(NC(=S)Nc1cc(-c2cccs2)[nH]n1)c1ccccc1 | 0.84
CCOC(=O)c1cc(C#N)c(Sc2ccccc2NC(=O)c2ccccc2)nc1C(F)(F)F | -1.8
Nc1nnc(SCC(=O)N2CCN(S(=O)(=O)c3ccccc3)C2)s1 | -0.59
SMILES | Dicer processing
CCOC(=O)c1sc(NC(=O)c2sc3ccccc3c2Cl)nc1C | -0.51
COc1cc2c(c(OC)c1OC)C(=O)/C(=C/N(C)C)C2 | -2.3
Nc1nc2ccccc2n1CCOc1ccc(Br)cc1 | 2.5
COc1ccccc1N1CCN(C(=O)C(C)Nc2ccccn2)CC1 (stereo not given) | -0.48
O=C(Nc1nnc(C2CC2)s1)c1ccccc1 | 0.18
CC1=C(C#N)C(c2ccccc2OC(C)C)C2=C(CC(c3ccccc3)CC2=O)N1 (stereo not given) | 1.6
